PfHsp90 set2 – growth inhibition of PfHsp90-expressing yeast, primary screen, antimalarial PfHsp90 inhibitor project, S. cerevisiae, BacTiter-Glo luminescence, single point, set 2. BacTiter-Glo ATP, 48 h; yeast lacking PDR1 and PDR3 efflux regulators. 0.32% of 310,000 active. inhibition, % at 9.4 µM;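 active means every replicate shows inhibition above about 80%, whatever the replicate mean, limit read from the data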;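 further: 0% = DMSO neutral controls and 100% = 20 µM radicicol positive controls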
NALP3 yeast inh – NALP3 inflammasome inhibitors in reconstituted yeast, primary screen, luminescence, uHTS; Yeast reconstituted NLRP3/ASC/caspase-1, beta-gal luminescence, 24 h; inhibition, % at 10 µM; 0.39% of 330,000 active; AID 2825, 2010;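 active means inhibition of 50% or more; inactive means inhibition below 50%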;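 further: plate controls were induced DMSO wells for no effect and uninduced yeast grown without galactose for full effect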
SKKanGAS inh – S. pyogenes SKKanGAS growth inhibitors in kanamycin, primary screen, streptokinase expression inhibitor project, SKKanGAS strain, BacTiter-Glo luminescence; 6 h; inhibition, % at 7.5 µM; 1.3% of 300,000 active;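 active means mean replicate score, as percent of positive control median, at least 50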;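 further: strain carries kanamycin resistance gene driven by streptokinase promoter and grows in 40 µg/ml kanamycin; loss of luminescence reflects streptokinase promoter inhibition or plain growth inhibition; 0% = median of DMSO wells and 100% = positive control at its reference dose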
TIM10 inh – growth inhibitors of isogenic TIM10 control yeast, primary screen, counter-screen for tim10-1 yeast inhibitor project, luminescence, uHTS. AID 463195, 2010. 1.4% of 330,000 active. S. cerevisiae TIM10 strain growth, BacTiter-Glo luminescence, 24 h. inhibition, % at 10 µM;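 active means inhibition of 40% or more at the single tested concentration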;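 further: wild-type TIM10 isogenic control strain grown at permissive 25 °C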
tim23-1 inh – growth inhibitors of tim23-1 mutant yeast, primary screen, luminescence, uHTS; S. cerevisiae tim23-1 growth, BacTiter-Glo luminescence, 24 h; inhibition, % at 20 µM; 1.3% of 330,000 active; AID 463212, 2010;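 active means growth inhibition of the mutant yeast at or above 50%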;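 further: temperature-sensitive mutant grown at 25 °C; plate controls were DMSO-treated mutant yeast for no effect and medium wells lacking yeast for full effect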
tim10-1 inh – growth inhibitors of tim10-1 mutant yeast, primary screen, luminescence, uHTS; S. cerevisiae tim10-1 ts strain growth, BacTiter-Glo, 24 h; inhibition, % at 20 µM; 2.2% of 330,000 active;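 active means inhibition of at least 40%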;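 further: mutant grown at 25 °C; 0% = DMSO wells with yeast and 100% = wells holding no yeast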
tim10-1 conf – growth inhibitors of tim10-1 mutant yeast, confirmation, single concentration, luminescence, S. cerevisiae. S. cerevisiae tim10-1 ts strain growth, BacTiter-Glo, 24 h. 56% of 7,400 active. shares compounds with tim10-1 inh. inhibition, % at 20 µM. AID 463213, 2010;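 active means inhibition of yeast growth at or above a set limit in either of two repeat tests at 20 µM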;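 further: tim10-1 mutant grown at permissive 25 °C to find synthetic lethal compounds; 0% = DMSO yeast wells and 100% = medium wells without yeast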
TIM10 conf – growth inhibitors of wild-type TIM10 yeast, confirmation, counter-screen for tim10-1 synthetic lethality project, single concentration, luminescence, S. cerevisiae. shares compounds with TIM10 inh. S. cerevisiae tim10 strain growth, BacTiter-Glo luminescence, 24 h. inhibition, % at 10 µM. 63% of 4,600 active;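 active means inhibition of yeast growth at or above a set limit in either of two replicates at 10 µM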;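 further: this counterscreen used the strain with wild-type TIM10; 0% = yeast with DMSO and 100% = medium wells lacking yeast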
tim23-1 conf – tim23-1 mutant yeast growth inhibitors, confirmation, luminescence, single concentration | shares compounds with tim23-1 inh | S. cerevisiae tim23-1 growth, BacTiter-Glo luminescence, 24 h | inhibition, % at 20 µM | 83% of 4,400 active | AID 463218, 2010;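 active means inhibition above about 39% in either of two replicate wells at 20 µM, limit read from the data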;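 further: temperature-sensitive tim23-1 mutant grown at 25 °C; 0% = DMSO wells with yeast and 100% = medium wells without yeast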
Numbers without * were called inactive; . = not tested or not shown. Sampled rows, rich in hits. Any-hit rate of the full collection: about 4.5%.

SMILES	PfHsp90 set2	NALP3 yeast inh	SKKanGAS inh	TIM10 inh	tim23-1 inh	tim10-1 inh	tim10-1 conf	TIM10 conf	tim23-1 conf
Cc1[nH]nc2c1C(c1cc(Br)cs1)C(C#N)=C(N)O2 (configuration not stated)	-27.1	19.2	-10.3	30.0	60.9*	52.5*	35.5*	.	45.3*
Cn1c(=O)c2ncn(CC(=O)N=Nc3c(O)[nH]c4ccccc34)c2n(C)c1=O	.	1.7	7.3	-3.8	21.0	-4.7	.	.	.
Cc1cc(C)n(-c2ncnc3sc4c(c23)CC(C)CC4)n1 (configuration not stated)	-4.0	3.8	-3.3	20.8	34.3	13.0	.	.	.
O=C(Nc1nnc(-c2ccc(Cl)cc2)o1)C1=COCCO1	-7.2	15.0	-1.7	27.2	17.0	4.7	.	.	.
Cc1cc(OCC(=O)O/N=C(\N)c2ccccc2)cc(C)c1Cl	24.6	4.9	-18.9	36.1	72.8*	63.7*	49.4*	.	80.1*
COc1cc(/C=N/N2CCCCC2)cc([N+](=O)[O-])c1O	9.1	-56.0	0.4	16.6	24.2	16.6	.	.	.
O=C(/C=C/c1cccc(C(F)(F)F)c1)Nc1cccc(C(F)(F)F)c1	105.2*	-15.1	88.1*	57.7*	72.0*	55.0*	56.1*	53.5*	69.4*
CCC1CCc2sc(C(=O)N3CCN(c4ccccn4)CC3)cc2C1 (configuration not stated)	8.3	24.6	6.4	30.5	55.9*	45.9*	34.5*	.	55.8*
CC1CCN(c2cc(N)c(Cl)cc2[N+](=O)[O-])CC1	2.8	30.8	8.2	41.4*	71.6*	52.0*	37.1*	-12.3	65.2*
COc1ccc(C(=O)O/N=C(\N)c2cccc(C)c2)cc1OC	4.3	13.3	-4.6	46.2*	52.7*	50.9*	52.3*	53.6*	71.2*
N#C/C(=C\c1cccc([N+](=O)[O-])c1)c1ccccn1	-44.2	18.6	14.0	39.5	62.6*	55.6*	71.6*	.	56.0*
CC1CCCN(S(=O)(=O)c2ccc(C(=O)Nc3nnc(-c4ccccn4)o3)cc2)C1 (configuration not stated)	-18.3	-2.8	5.6	9.2	4.7	20.8	.	.	.
Cc1ccc(NC(=O)CN2C(=O)NC(C)(CC(C)C)C2=O)c(Br)c1 (configuration not stated)	-30.6	17.1	.	-13.5	-0.7	-10.3	.	.	.
Nc1cc(-c2ccc(OC(F)(F)F)cc2)nn1-c1ccc(Cl)c(Cl)c1	.	0.7	66.9*	9.4	57.0*	46.5*	62.5*	.	61.0*
CCC(=O)N(c1nnc(SCC(=O)Nc2ccccc2Cl)s1)C1CC1	11.4	25.6	.	10.0	23.9	9.5	.	.	.
CC1CCN(C(=O)COC(=O)c2cccs2)CC1	6.4	-6.7	.	-1.4	25.8	16.3	.	.	.
Cc1ccc(S(=O)(=O)N(C)CC(=O)NCC(c2ccco2)N(C)C)cc1 (configuration not stated)	7.9	7.6	.	3.3	-0.2	-16.2	.	.	.
CN(C)CC/C=C1/c2ccccc2Sc2c(O)cc(Cl)cc21	4.0	19.3	-1.9	17.8	12.5	37.9	.	.	.
O=Nc1c(-c2cccc([N+](=O)[O-])c2)nc2ncccn12	.	19.8	0.3	83.8*	89.1*	91.3*	91.2*	98.0*	72.8*
Oc1cccc2ccc(Nc3ccccn3)nc12	.	-3.6	39.3	13.4	52.0*	66.6*	64.0*	.	79.3*
O=C(NC(=S)NCCc1ccccc1)c1ccco1	-7.2	-6.1	3.0	48.1*	55.9*	42.2*	26.1	-15.2	48.3*
Cc1ccc(CSc2nc3ccccc3cc2C=O)cc1	-30.7	12.6	6.1	25.1	69.2*	47.6*	47.1*	.	56.8*
Cc1c(CCC(=O)O)c(=O)oc2cc3occ(-c4ccc(F)cc4)c3cc12	.	-16.2	11.1	4.4	8.1	15.4	.	.	.
O=C(NCCc1ccc(F)cc1)NC12CC3CC(CC(C3)C1)C2	-21.1	10.6	0.3	25.1	49.4	32.7	.	.	.
CC1(C)CC2CC(C)(CN2C(=S)Nc2ccccc2)C1 (configuration not stated)	-6.4	-5.1	-3.5	21.2	32.0	3.2	.	.	.
SMILES	PfHsp90 set2	NALP3 yeast inh	SKKanGAS inh	TIM10 inh	tim23-1 inh	tim10-1 inh	tim10-1 conf	TIM10 conf	tim23-1 conf
N/C(=N\OC(=O)Nc1ccc(Cl)cc1)c1ncc(C(F)(F)F)cc1Cl	-11.3	3.4	-11.6	68.8*	75.4*	52.8*	64.2*	80.4*	73.0*
Cc1ccc(-c2nc3cccnc3s2)cc1NS(=O)(=O)c1cccs1	-38.1	-37.1	26.5	6.5	57.7*	42.5*	32.3*	.	53.0*
O=C1[C@H]2[C@@H](c3ccc(F)cc3)N3C(=O)N(c4ccc(Br)cc4)C(=O)[C@@]3(Cc3ccc(Cl)cc3)[C@H]2C(=O)N1C1CCCCC1	-15.4	5.2	6.5	7.2	26.8	8.1	.	.	.
N#C/C(=C\c1ccccc1Br)C(=O)NC1CC1	-55.7	21.0	4.0	66.7*	83.7*	54.1*	60.5*	83.4*	81.8*
O=C(/C=C/c1ccccc1)/C=C/c1ccccc1	16.3	27.0	-7.7	52.7*	59.2*	48.2*	48.6*	-29.2	66.7*
CC(=O)COc1ccc2c3c(c(=O)oc2c1)CCCC3	-12.4	15.2	1.7	7.5	20.6	13.2	.	.	.
O=C(Oc1ccc(Br)cc1C(=O)/C=C/c1ccccc1F)c1ccco1	-141.1	-10.9	11.8	70.5*	60.3*	41.4*	39.9*	62.3*	42.8*
Cc1csc(SCC(=O)NC2CCCC2)n1	-18.9	0.6	.	-7.6	-4.2	-1.1	.	.	.
CC(C)OC(=O)n1c(=S)oc2ccccc21	-39.4	-3.9	3.1	47.0*	76.3*	53.3*	36.8*	26.0	67.3*
CCOC(=O)c1nnc(-c2ccccc2)nc1NC	10.1	14.3	5.3	-21.8	-26.9	-4.0	.	.	.
Cc1cccc(CCN2C(Nc3ccccc3)=NC[C@@H]2C)c1	-13.7	12.5	.	7.4	-0.3	2.6	.	.	.
N/C(Cc1cccc2ccccc12)=N\OC(=O)c1ccccc1F	-2.8	12.4	20.1	61.0*	66.8*	55.5*	49.5*	71.3*	75.6*
N#C/C(=C\c1ccccc1)C(=O)N(c1ccccn1)C1CCCCC1	-73.8	29.5	2.2	57.6*	71.3*	48.6*	69.6*	67.2*	58.4*

Compound activity (PubChem)
